Measurements as given in PubChem BioAssay (NCI).
This is part of a sample that, as a whole, favours compounds with a hit. Of some 83,000 tested, about 20% had one in any assay.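 In brief: 96-well plates, 48 h treatment, single concentration, percent growth endpoint.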 Active and inactive are the calls of the source. Rule for the calls: active = growth percent below 10; inactive = the rest.

How the values were obtained:
Assay in all cases: NCI-60 one-dose screen, 48 h (100 = growth as untreated, 0 = no growth, -100 = all killed)
Settings in all cases: 10 µM unless noted
DU-145 prostate = test system: DU-145 prostate
K-562 leukemia = test system: K-562 leukemia
MALME-3M melanoma = test system: MALME-3M melanoma
MDA-MB-231 breast = test system: MDA-MB-231 breast
RXF 393 renal = test system: RXF 393 renal
SF-268 CNS = test system: SF-268 CNS
SF-295 CNS = test system: SF-295 CNS
SF-539 CNS = test system: SF-539 CNS
UACC-257 melanoma = test system: UACC-257 melanoma
M14 melanoma = test system: M14 melanoma

Measured: growth

Cc1nc2ccc(Cl)cc2n1C
inactive: DU-145 prostate 115% | K-562 leukemia 92.4% | MALME-3M melanoma 106% | MDA-MB-231 breast 118% | RXF 393 renal 101% | SF-268 CNS 103% | SF-295 CNS 104% | SF-539 CNS 106% | UACC-257 melanoma 100% | M14 melanoma 106%

N#Cc1c(-c2cccc(F)c2)cc(-c2ccc(Br)s2)[nH]c1=O
inactive: DU-145 prostate 90.1% | K-562 leukemia 24.5% | MALME-3M melanoma 67.2% | MDA-MB-231 breast 79.7% | RXF 393 renal 87.3% | SF-268 CNS 83.1% | SF-295 CNS 73.4% | SF-539 CNS 83.6% | UACC-257 melanoma 87.4% | M14 melanoma 39.8%

C=C1CC[C@@H]2[C@@](C)(CCC[C@]2(C)C(=O)O)[C@@H]1CC[C@H](CO)CCO
inactive: DU-145 prostate 112% | K-562 leukemia 106% | MALME-3M melanoma 93.8% | MDA-MB-231 breast 105% | RXF 393 renal 118% | SF-268 CNS 99.8% | SF-295 CNS 103% | SF-539 CNS 105% | UACC-257 melanoma 109% | M14 melanoma 102%

Cc1nc2cc(Nc3nc(N4CCCCC4)nc(N4CCOCC4)n3)ccc2n1Cc1ccccc1
active: DU-145 prostate 5.36% | MALME-3M melanoma -3.76% | MDA-MB-231 breast 9.6% | RXF 393 renal -5.84%
inactive: K-562 leukemia 84.3% | SF-268 CNS 69% | SF-295 CNS 78.9% | SF-539 CNS 81.6% | UACC-257 melanoma 60.4% | M14 melanoma 48.4%

O=C1N/C(=C\c2ccccc2)c2ncccc21
inactive: DU-145 prostate 106% | K-562 leukemia 90.7% | MALME-3M melanoma 95.2% | MDA-MB-231 breast 94.3% | RXF 393 renal 127% | SF-268 CNS 98.6% | SF-295 CNS 107% | SF-539 CNS 101% | UACC-257 melanoma 100% | M14 melanoma 98.5%

COc1cc(/C=N/NC(=O)c2cnn3c2NC(c2ccccc2)C3)cc(OC)c1OC (stereo not given)
inactive: DU-145 prostate 90.8% | K-562 leukemia 31.6% | MALME-3M melanoma 65.2% | MDA-MB-231 breast 67.1% | RXF 393 renal 87.7% | SF-268 CNS 81.4% | SF-295 CNS 53.1% | SF-539 CNS 68.1% | UACC-257 melanoma 86.5% | M14 melanoma 50.3%

O=C(Nc1ccccc1)Oc1cccc2cccnc12
inactive: DU-145 prostate 92.9% | K-562 leukemia 44.9% | MALME-3M melanoma 108% | MDA-MB-231 breast 96.7% | RXF 393 renal 116% | SF-268 CNS 87.6% | SF-295 CNS 83.9% | SF-539 CNS 95.5% | UACC-257 melanoma 75.6% | M14 melanoma 57.6%

Cc1ccc(-c2nnc(COc3ccc(-c4nnc(N)s4)cc3)o2)cc1
inactive: DU-145 prostate 100% | K-562 leukemia 91.1% | MALME-3M melanoma 67.6% | MDA-MB-231 breast 87.8% | RXF 393 renal 58% | SF-268 CNS 79.6% | SF-539 CNS 109% | UACC-257 melanoma 112% | M14 melanoma 88.1%
active: SF-295 CNS 7.56%

COc1ccc(-c2nc3sccn3c2/C=C/C(=O)c2cc(OC)c(OC)c(OC)c2)cc1OC
active: DU-145 prostate 6.29% | RXF 393 renal -1.12% | SF-295 CNS 5.22% | M14 melanoma 7.09%
inactive: K-562 leukemia 13.9% | MALME-3M melanoma 37.7% | MDA-MB-231 breast 31.7% | SF-268 CNS 28.2% | SF-539 CNS 24.6% | UACC-257 melanoma 24.5%

Cn1c(=O)c2c(-c3ccccc3F)n(-c3ccc4c(c3)OCO4)cc2n(C)c1=O
inactive: DU-145 prostate 110% | K-562 leukemia 78.7% | MALME-3M melanoma 141% | MDA-MB-231 breast 77.1% | RXF 393 renal 83.3% | SF-268 CNS 97.4% | SF-295 CNS 87.9% | SF-539 CNS 92.7% | UACC-257 melanoma 117% | M14 melanoma 117%

CCOC(=O)c1sc(NC(=O)CN2CCC(Cc3ccccc3)CC2)nc1C
inactive: DU-145 prostate 102% | K-562 leukemia 93.9% | MALME-3M melanoma 82.4% | MDA-MB-231 breast 119% | RXF 393 renal 111% | SF-268 CNS 106% | SF-295 CNS 42.3% | SF-539 CNS 106% | UACC-257 melanoma 127% | M14 melanoma 101%

COc1ccc(-n2ncc3c2ccc2cc(S(=O)(=O)c4ccccc4)c(=O)n(C)c23)cc1
inactive: DU-145 prostate 77.7% | K-562 leukemia 113% | MALME-3M melanoma 88.7% | MDA-MB-231 breast 74% | RXF 393 renal 67.9% | SF-268 CNS 69.2% | SF-295 CNS 96.5% | SF-539 CNS 63.7% | UACC-257 melanoma 92.9% | M14 melanoma 92.8%

Clc1ccccc1Nc1ccc2nnc(-c3ccncc3)n2n1
inactive: DU-145 prostate 114% | K-562 leukemia 47.6% | MALME-3M melanoma 112% | MDA-MB-231 breast 108% | RXF 393 renal 96.2% | SF-268 CNS 101% | SF-295 CNS 93.9% | SF-539 CNS 92.7% | UACC-257 melanoma 114% | M14 melanoma 112%

COc1c(O)c2c3c(c1OC)-c1ccccc1CC3N(S(=O)(=O)c1ccc(C)cc1)CC2 (stereo not given)
inactive: DU-145 prostate 36.5% | K-562 leukemia 23% | MALME-3M melanoma 58.6% | MDA-MB-231 breast 52.7% | RXF 393 renal 58.6% | SF-268 CNS 55.1% | SF-295 CNS 85.2% | SF-539 CNS 41.2% | UACC-257 melanoma 54.7% | M14 melanoma 31.2%
